Results as given in PubChem BioAssay AID1850 (Southern Research Specialized Biocontainment Screening …, 2009).
Where “and” joins values, the source holds several entries; their conditions need not be identical. Identical values can stand only once. Among all 310,000 compounds or so, about 1,000 (0.32%) were called active. These entries were drawn from the full list. Potency and affinity values are given separately. A number with no mark means an inactive call. No rule for the calls is given here.

test: Inhibition of PhoP regulon, Salmonella typhi GFP reporter cells, confirmation, 4 h (AID 1850); settings: Salmonella Typhi PhoP-promoter GFP reporter, fluorescence, at 50 µM, stronger effect = higher value;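 also: 0% = induced wells with vehicle and 100% = uninduced wells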

Point of comparison: `CN(CC(=O)O)S(=O)(=O)c1ccc2c(c1)NC(=O)CC(=O)N2`, inhibition 12.4%. Against it:
- CC(C)(C)OC(=O)NCc1ccc(CNC(=O)c2[nH]cnc2C(=O)N[C@@H](Cc2ccccc2)C(=O)OC(C)(C)C)cc1 — lower, -19.7%
- COc1ccc(CCC(=O)NNC(=O)Nc2cccc(Cl)c2)cc1 — lower, -3.45%
- Cc1cc(C(=O)Nc2cccnc2)no1 — lower, -7.65%
- N#CCSc1nc(-c2ccccc2)c2cc(Cl)ccc2n1 — lower, -0.85%
- COCCCn1c(=O)c2ccccc2n(Cc2cc(C(=O)OC)ccc2OC)c1=O — lower, 5.08%
- CCOC(=O)CC1C(=O)NCCN1C(=O)c1cccc(OC)c1 (stereo unspecified) — lower, -7.55%
- COCCn1nnnc1C(c1ccc(OC)c(OC)c1)N1CCN(c2nc3ccccc3s2)CC1 (stereo unspecified) — lower, -9.37%
- COc1ccccc1N1CCN(S(=O)(=O)CCNC(=O)C2CCCCC2)CC1 — lower, -2.35%
- CCOc1ccc(NC(=O)CSC(N)=O)cc1 — lower, -9.69%
- N#CCSCC(=O)Nc1ccc(Cl)cc1 — lower, 6.54%
- O=C(N/N=C\c1ccc(O)c([N+](=O)[O-])c1)c1ccccc1-n1cccc1 — lower, -6.79%
- COc1ccc(N(CN2C(=O)c3ccccc3C2=O)C(=O)COc2ccc(Cl)cc2Cl)cc1 — lower, -5.69%
- CN(C)CCCN1c2ccccc2Sc2ccc(Cl)cc21 — lower, 9.15%
- CCNS(=O)(=O)c1ccc(NC(=O)c2ccc(Cn3cc(Br)cn3)o2)cc1 — lower, -4.21%
- O=C(CCn1nc(-c2ccccc2)c2ccccc2c1=O)N1CCN(c2ccccc2)CC1 — lower, 6.41%
- CC1CCN(C(=O)Cn2cnc3c(cnn3C(C)(C)C)c2=O)CC1 — lower, -6.14%
- Cc1nc(SCC(=O)c2ccccc2)[nH]c(=O)c1Oc1ccc(Cl)cc1 — lower, -6%
- COc1ccc(C2CC(=O)c3c(ccc4ccccc34)N2)cc1OC (stereo unspecified) — lower, 2.44%
- Cc1ncc(/C=C2\C(=O)Nc3ccccc32)[nH]1 — lower, -10.1%
- Cc1cccc(NC(=O)CSc2nc(=O)n3ccccc3n2)c1C — lower, 4.11%
- FC(F)(F)c1nnc(Nc2ccc(Cl)cc2)s1 — higher, 13.5%
- Fc1ccc(Nc2nnc(C(F)(F)F)s2)cc1 — lower, -1.74%
- Cc1ccc(C(=O)N/C(N)=N/c2nc3ccccc3o2)cc1 — lower, -27.8%
- O=C(COC(=O)c1ccco1)NC(c1ccccc1)c1ccccc1 — lower, -14.2%

In the case of `CN(C)CCCN1c2ccccc2CCc2ccccc21`, the inhibition is reported as 8.39% and 6.67%.
